# The full ranking holds about 2,300 sequences; the median of “median log2 fold change of GCK-ALFA target abundance (FLAG IP / Myc IP barcode read proportion)” is about 0.095, and the lowest 2% start at about -0.47. The sample holds the lowest values, similar sequences and a random draw of the others, so the mix is not that of the screen.
# B1: LC3A_28_882 (protein)
# chain: SKALESAEKALEEVKKAVEAGDKEPLVLEVEAPSDEENTEKFLKLLEELAKEASKLPGVTIIVNIDSSVSQELRDKIIDKAEELEKKYPNVTIIIALPED
# B2: LC3A_147_504 (protein)
# chain: VKLEVYIDIITKNATEEVKEFVKEIEKELKEKGFEVKVKIKIEKLDEDTDYIEIEIEIKAETEEKAKEAANYIIDKFEEFEEKNKDKILGSLISVEIEKE
# B3: LC3A_132_266 (protein)
# chain: SEELFEKALEELKEILDKIVEALKAGEDPSPLINELYEKAKEYAKKLSLEETEKLVEETIEYAEKLFKERLDPNDEEAIRTLDIIEMLLEGVLIEKELES
# B4: LC3A_132_267 (protein)
# chain: SEELFEEALEELKEILDKIVDLLKAGKDPSPAITELYNTALEYSEKLSLEETEELVEKTIEYAEKLFAERLDPNDVEARRTLDIIEMLLEGVLIEKELRS
# B5: LC3A_132_308 (protein)
# chain: GEELAKKLIEIAKEALRLVKEDDSKEEEVLELLREAKELMEKLAKEASPELAAKTFEEVEEILIEISRLAAKKGWDEVSDEAFALAAEAAQLKSDAKKKL
# B6: LC3A_free_46_2355 (protein)
# chain: VKAEILIDLLHEDEEVLKKAVEEIKKAAKEIAKKYGLKVEIKEEISKLPDGSYYAEIEITLTGETKEKLEKAVTELINKIDEIAKKYNVAAIISYEIIEE
# B7: LC3A_free_46_2426 (protein)
# chain: VDIDVDLLLEGDDEEKLKAAVEEIKEAFKKIAEEYNAELEIEVEFSTDPDGNHFAHINIKITSDDLETQQKIANESIDSIDKIAEKYGVSYIISVDIEKK
# B8: LC3A_17_554 (protein)
# chain: SEELKEEIKRLLEELEALVEELEKYDPEAAKELRKKLEEAKKALEEGDLEEALKILKEVAEEAAERWDSLEHIDPERMSILSMEAEGLLIEALSLEEKLE
# B9: LC3A_17_555 (protein)
# chain: MEELKKELEELLKELEKLVKELEKYDPEAAKKLKEKLKEAKKALEKGDLKKALKILKEVAEEAAEVFDSLEHIDPELMSILSMEAEGLLIEALSLEEKLE
# B10: LC3A_28_1027 (protein)
# chain: SAAEKAIEKAREEARKQKAEGKDIYVTIEVTSSTTLEDAKTIVEGIREIVEEFKDEKNINIIIDVERGVSQEVIDTLADGAEEIEKEYPNVNIIIALEEE
# B11: LC3A_127_175 (protein)
# chain: ELEELLKKLLEVAEELSEELSKPDADLEEIERLVKEAIELAKKALELDPRAEPILEAAEEIKKQLEQYKKAPEEKKEELREHMEMLAESLIIEIESLLLR
# B12: LC3A_23_616 (protein)
# chain: MYKVEIIVDIIVPKEEAEKVEKDLLETINKVLEKNKSKIKEYKIEVEKEELEDGTVLLTIKVTIIYDGNKEEAEELANELVSAIDKTAPDAVISAEVSKI
# B13: LC3A_141_376 (protein)
# chain: KEVEFELEAKGETPEEVVEKMDELEEKVLKAYEELGGGKVKVKVTLTLTNRETGEVKVVEEEFVGDKETIEMLLDGFLIEAASAVMRAPTDVKLKVVLEK
# B14: LC3A_28_1118 (protein)
# chain: SLAEKVIKAFEKQVEAAIASGEETLIEVEVSPELSQEEVEKLAKKMAEYAKKAAEKLKVSVLVSVEKGVSQEKIDIIADEAEKVEEEYPNVNVIIALEEE
# B15: LC3A_3_1420 (protein)
# chain: MEEELERALEELREAGWSEETLEALREVVEALLERGAEEEARRVLELVLENKDISSEDLLEVLREVLELLKTPGVSPEEAVERLEELLRIARNEQEIEEL
# B16: LC3A_free_0_2100 (protein)
# chain: MVTKVEVLGIIPDKSAKEAAEAIKEKLEEYGKKLSEEKGWKVTVELTEVDGSYVITVTIEGEGMSIEEGLEIADEIADLIEELAKEHGVEVTIYESVYEE
# B17: LC3A_147_496 (protein)
# chain: ATVEVDVLVKDKEAAEKVVEEFKKLVEKLKKQGIEVELEVEIEQISPDTWYVKITIKIKAKTEEEEKKVANEVVDEIEKIEEKYKDKILASLISVEIEEK
# B18: LC3A_147_465 (protein)
# chain: KKYEVVLDVLVKDLTPELLKDFEELAEEIKEKFPDAEVELKVETDPEDPSLTLVTLTVTVDTEEDAEKILDFLDEKEEELEKKYSDQILASMISKQEVEP
# B19: LC3A_147_464 (protein)
# chain: MKYRVELDVLVKNLTPELLADFEELAEEIKKKFPDAEVELKVETDPEDPSLSLVTLTVTVDTEEDAKKIEDFLDKKLEELEKKYKDQILASMISREKVEP
# B20: LC3A_23_598 (protein)
# chain: MYKVELIVSLIGEEEEIKKKAEKLKKEIEKILEKYKDKIISYKINVSFEKLEDGKTYLEIEVEIIIEDDEEVAEEIAEELTDAADKILPDGVISVEVEKL
# B21: LC3A_141_368 (protein)
# chain: TTLTITTDIGRASLDEIVAKMDELEEAALAAHRELGGGRVRVTVTITVKNLKTGETTTITEEFEADEEELELIMEGVLIEVASYALTEDAEVTVTVTLEG
# B22: LC3A_3_1723 (protein)
# chain: MEKIKAEALAVLKAQGASPETIKAAEELLKALEEKGFLEAAKTLLEELKKLKGVSSEDLLAALKDLLYKVTNEDLSEEEVIEEIKREFSVLKSAKEIEEL
# B23: LC3A_141_386 (protein)
# chain: MKKEFEFTATEEEAQEVFDFFDEVEKELLEMIEESGGKPVKVKVTIKATNDETGEVVEKEEEFTVTKENVSEVMEGLAIEVLSLLDKVKGTVEVKIEAEV
# B24: LC3A_28_1018 (protein)
# chain: SELEEQIEEIEKEVEEAIEKGEDVVVTLEIKGSMSEEEVREAMERVKEIVLEGAEKGKVDLVIDVDKDVSQEKLDIVLEAADEIEEKAPNVNVIIALEER
# B25: LC3A_147_510 (protein)
# chain: YLVEIDVDLLVKNAVEEVKKRFKEIVEKLKKKGYKVELEIKEEKIDENTYYVEVTIKIYAETKEEAEKAANETLSLLDEMLEELKDEILGSLISVDIEET
# B26: LC3A_59_2020 (protein)
# chain: SEEIEEYREKMRANIDDIDAFTATVREALEKFKDDPEKVKEILKAAMDVVVEELGADKEEAEKVLEEMLKILEEEKDKEKAIEKIVDLIRDLLLLTPIEE
# B27: LC3A_free_8_2464 (protein)
# chain: ASQKLVDTIVAKLDELEKALVKKAKEEGKSRLDILELELEVGSAIAELISNVDASPEEILKTLKEDLKDIIKVAKEIGEEVAKLAKEKSKEILAEAEALI
# B28: LC3A_17_552 (protein)
# chain: REELRERLRRLLEELRALVERLEPYDPEAARRLRERLERAEELLEAGRLREAAETLAEAAREAARRAEELEPKYGNEMSVLAMEFNGLELEAIGLLLELD
# B29: LC3A_132_298 (protein)
# chain: DEEKAKEILEKVKEKVEEAKENIDNEEKVEELLEEIEELIKEAEEKLSPELLAKVMEEVAELLDELSQKFLEAGKEHLAMLADGLAIEAESLALRAEKEI
# Molecular target: MAP1LC3A, Q9H492
# Assay: median log2 fold change of GCK-ALFA target abundance (FLAG IP / Myc IP barcode read proportion) (log2 ratio); each designed protein is fused to an ALFA-tag nanobody in HEK293 cells to bring the named protein to FLAG-tagged glucokinase (GCK); Myc marks an untargeted standard; higher = target protein stabilised (more abundant)
# Conditions: target protein: 3xFLAG-MCP-GCK-ALFA reporter; HEK293 landing pad (RPLP)
# Outline: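 Sequencing of reverse-transcribed, amplified circular RNA barcodes from anti-FLAG and anti-Myc immunoprecipitates provided the readout for an ALFA-nanobody-fused binder library recombined into HEK293 landing-pad cells. Those cells were induced with 2 μg mL^−1 doxycycline, transfected with a plasmid expressing a FLAG-tagged target and a Myc-tagged standard, and lysed after 48 h. Target abundance is the per-binder median log2 ratio of FLAG to Myc barcode read proportions. Only barcodes at a proportion of ≥10^−7 in both replicates and binders with ≥3 barcodes per replicate were kept, with a 10^−6 pseudocount added before the two replicates were pooled.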
row,Binder,median log2 fold change
1,B1,-0.094
2,B2,-0.32
3,B3,0.165
4,B4,-0.528
5,B5,0.14
6,B6,-0.335
7,B7,0.0526
8,B8,0.24
9,B9,-0.476
10,B10,0.173
11,B11,0.0944
12,B12,-0.672
13,B13,-0.00697
14,B14,-0.00261
15,B15,0.3
16,B16,-0.121
17,B17,-0.154
18,B18,-0.192
19,B19,-0.487
20,B20,-0.0746
21,B21,-0.781
22,B22,0.206
23,B23,0.221
24,B24,-0.171
25,B25,-0.119
26,B26,-0.571
27,B27,-0.304
28,B28,0.248
29,B29,-0.0134
